Laboratory results: the supplement of paper PMC9254222
In all, about 1,100 compounds were measured (“Renilla luciferase signal (cell health) relative to plate median”: median about 0.97, highest 2% from about 1.6 on). For the sample, the highest values were picked, then their nearest neighbours and some compounds at random.

System: HEK293T (UBE3A T485A transfected, BAR Wnt reporter)
Test: Renilla luciferase signal (cell health) relative to plate median (fold (linear ratio)); higher = higher Renilla signal
Conditions: 24 h
Summary of the method: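 Chemicals were robotically dosed at 0.01–100 uM for 24 h onto HEK293T cells, starting four hours after transfection with a BAR firefly luciferase Wnt reporter, TK-Renilla and an expression plasmid. The cells had been plated at 4500 cells/well in DMEM with 10% FBS at 37°C and 5% CO2. Following a Dual-Glo luciferase readout, the firefly/Renilla ratio served as the Wnt activity measure and raw Renilla as the cell health measure, both median-centred on each plate. Each value is the mean of four biological replicates.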

Compound	Renilla luciferase signal (concentration: 0.01 uM)	Renilla luciferase signal (concentration: 0.1 uM)	Renilla luciferase signal (concentration: 1 uM)	Renilla luciferase signal (concentration: 10 uM)	Renilla luciferase signal (concentration: 100 uM)
CC(C)C1(C)N=C(c2ncccc2C(=O)O)NC1=O (stereo not drawn) [Imazapyr]	0.822	0.714	0.895	0.959	1.42
CCCN(CCC)c1c([N+](=O)[O-])cc(S(N)(=O)=O)cc1[N+](=O)[O-] [Oryzalin]	1.08	0.918	0.931	0.876	0.99
CC(C)C1(C)N=C(c2nc3ccccc3cc2C(=O)O)NC1=O (stereo not drawn) [Imazaquin]	1.09	1.09	1.07	1.06	1.38
CCCCOC(=O)c1ccccc1C(=O)OCCCC [Dibutyl phthalate]	1.02	1.04	1.02	1.03	0.11
ClC1=C(Cl)C2(Cl)C3C4CC(C5OC45)C3C1(Cl)C2(Cl)Cl (stereo not drawn) [Endrin]	–	0.878	0.941	0.842	0.349
COC(=O)N(OC)c1ccccc1COc1ccn(-c2ccc(Cl)cc2)n1 [Pyraclostrobin]	1.35	0.995	0.707	0.149	0.113
O=C(NC(=O)c1c(F)cccc1F)Nc1cc(Cl)c(OC(F)(F)C(F)F)c(Cl)c1 [Hexaflumuron]	–	0.601	0.604	0.441	0.493
O=Cc1ccco1 [Furfural]	–	1.24	1.36	1.2	1.45
Nc1ccc(Cl)cc1N [4-Chloro-1,2-diaminobenzene]	–	1.05	0.965	0.612	0.0486
ClC1=C(Cl)C2(Cl)C3C4CC(C5OC45)C3C1(Cl)C2(Cl)Cl (stereo not drawn) [Dieldrin]	–	1.01	0.977	1.07	0.829
CN1C2CC(OC(=O)C(CO)c3ccccc3)CC1C1OC12 (stereo not drawn) [Scopolamine]	0.78	0.722	0.931	0.834	1.62
CCNC(=O)NC(=O)/C(C#N)=N/OC [Cymoxanil]	1.26	1.16	1.08	1.15	2.39
Cc1ccc(N=C=O)cc1N=C=O [Toluene-2,4-diisocyanate]	–	0.891	0.94	1.08	0.677
CC(C)(C)c1ccc(CSc2cnn(C(C)(C)C)c(=O)c2Cl)cc1 [Pyridaben]	1.05	0.947	0.477	0.233	0.172
CCOC(=O)C(C)OC(=O)c1cc(Oc2ccc(C(F)(F)F)cc2Cl)ccc1[N+](=O)[O-] (stereo not drawn) [Lactofen]	0.928	0.611	0.876	0.801	0.32
CC(C)OC(=O)Nc1cccc(Cl)c1 [Chlorpropham]	0.728	0.618	0.828	0.81	0.766
CCOP(=S)(OCC)Oc1ccc2c(C)c(Cl)c(=O)oc2c1 [Coumaphos]	1.01	1.11	1	1.04	0.717

Compound	Renilla luciferase signal (concentration: 0.01 uM)	Renilla luciferase signal (concentration: 0.1 uM)	Renilla luciferase signal (concentration: 1 uM)	Renilla luciferase signal (concentration: 10 uM)	Renilla luciferase signal (concentration: 100 uM)
CNC(=O)CSP(=S)(OC)OC [Dimethoate]	1.22	0.985	0.987	1.12	1.67
O=C1C2CC=CCC2C(=O)N1SC(Cl)(Cl)Cl (stereo not drawn) [Captan]	1.19	1.04	0.975	1.02	0.036
COP(N)(=O)SC (stereo not drawn) [Methamidophos]	1.08	0.989	1.14	1.04	2.27
CCNc1nc(Cl)nc(NC(C)(C)C)n1 [Terbutylazine]	–	0.934	1.02	0.978	0.981
O=C(O)c1nc(Cl)ccc1Cl [Clopyralid]	0.962	0.828	0.985	1	1.8
C=CC(=O)OCCCCCC(C)C [Isooctyl acrylate]	–	0.895	0.841	0.931	1.07
CC(C)COC(=O)c1ccccc1C(=O)OCC(C)C [Diisobutyl phthalate]	–	0.825	0.827	0.867	1.01
C#CC(C)(C)NC(=O)c1cc(Cl)cc(Cl)c1 [Propyzamide]	1.38	1.2	1.12	1.09	1.72
Cc1c(F)c(F)c(COC(=O)C2C(/C=C(\Cl)C(F)(F)F)C2(C)C)c(F)c1F (stereo not drawn) [Tefluthrin]	0.953	0.885	1.03	0.886	1.47
CC1=NNC(=O)N(/N=C/c2cccnc2)C1 [Pymetrozine]	0.89	0.911	0.966	0.97	1.45
COP(=O)(OC)O/C(C)=C/C(=O)N(C)C [Dicrotophos]	1.19	1.16	0.994	1.09	1.78
CCN(CC)c1nc(C)cc(OP(=S)(OC)OC)n1 [Pirimiphos-methyl]	1.11	1.2	1	0.992	1.53
Clc1ccc(C(c2ccc(Cl)cc2)C(Cl)(Cl)Cl)cc1	–	0.841	0.863	0.92	0.995
C1=Cc2cccc3cccc1c23 [Acenaphthylene]	–	0.739	0.666	0.684	0.683
CCCCOC(=O)c1ccccc1C(=O)OCc1ccccc1 [Benzyl butyl phthalate]	–	1.05	1.23	1.28	1.04
COCc1cnc(C2=NC(C)(C(C)C)C(=O)N2)c(C(=O)O)c1 (stereo not drawn) [Imazamox]	0.649	0.799	0.965	0.977	2.3
